Experiment [1] deals with Plasmodium falciparum Sir2 (PF13_0152, Sir2A). As to the kind of experiment: pfSir2 binders on small-molecule microarrays, primary screen, biochemical, small-molecule microarray, 635 nm fluorescence (AID 1098).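 Note: score merges spot fluorescence intensity with its signal-to-noise ratio.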 As to conditions: small-molecule microarray binding, fluorescence 635 nm; higher = more signal.
A short description of experiment [2]: small-molecule microarray binders of probe aDKK1, primary screen, biochemical, biotinylated probe, 635/667 nm fluorescence (AID 1099).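 Note: score merges 667nm spot fluorescence with signal to noise across triplicate slides.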 As to conditions: higher = more signal; small-molecule microarray, probe aDKK1, fluorescence unless noted.
A short description of experiment [3]: small-molecule microarray binders of probe aCHRDL2, primary screen, biochemical, biotinylated probe, 635/667 nm fluorescence (AID 1100). As to conditions: higher = more signal; small-molecule microarray, probe aCHRDL2, fluorescence unless noted.
A short description of experiment [4]: splicing luciferase reporter signal modulators, primary screen, spliceosome inhibition project, cell-based, HEK293, splice +/- reporter (AID 1101).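 Note: HEK293 cells carrying a splicing-competent luciferase reporter gene; test concentration not given here.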 Particulars: luminescence, 24 h; higher = more signal, called active from +8 up or from −8 down unless noted.
Experiment [5] has as its target Fibroblast growth factor 10 (Homo sapiens) (UniProt O15520). The experiment in a line: FGF10 binders on small-molecule microarrays, primary screen, biochemical, small-molecule microarray, 635 nm fluorescence (AID 1102). Particulars: FGF10 binding, fluorescence 635 nm, higher = more signal.
Experiment [6] concerns glycogen synthase kinase-3 (GSK3A per assay name; protocol says GSK3B). As to the kind of experiment: GSK3 binders on small-molecule microarrays, primary screen, biochemical, small-molecule microarray, 635 nm fluorescence, GSK3A (AID 1103). Note: the record names both GSK3A and GSK3B. As to conditions: small-molecule microarray binding, fluorescence 635 nm; higher = more signal.
Experiment [7] concerns the target Epidermal growth factor receptor (Homo sapiens) (UniProt P00533). As to the kind of experiment: EGFR binders on small-molecule microarrays, primary screen, biochemical, small-molecule microarray, 635 nm fluorescence (AID 1104).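 Note: score merges 667 nm emission intensity with spot signal to noise over triplicate slides.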 As to conditions: EGFR binding, higher = more signal.
Experiment [8] deals with Follistatin-related protein 3 (Homo sapiens) (UniProt O95633). As to the kind of experiment: FSTL3 binders on small-molecule microarrays, primary screen, biochemical, small-molecule microarray, 635 nm fluorescence (AID 1105).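 Note: score merges emission near 667 nm and signal to noise per printed spot across three slides.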 Particulars: FSTL3 binding, higher = more signal.
The target in experiment [9] is Dickkopf-related protein 1 (Homo sapiens) (UniProt O94907). As to the kind of experiment: DKK1 binders on small-molecule microarrays, primary screen, biochemical, small-molecule microarray, 635 nm fluorescence scan (AID 1106).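 Note: score merges emission near 667 nm with signal to noise over three replicate slides.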 Particulars: DKK1 binding, higher = more signal.
The subject of experiment [10] is Inhibin beta A chain (activin A). The experiment in a line: INHBA (activin A) binders on microarrays, primary screen, biochemical, small-molecule microarray, 635 nm fluorescence scan (AID 1107).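 Note: mouse activin A protein probed at 4.33 µg/mL on printed slides; score merges bound-protein fluorescence near 667 nm with spot signal-to-noise.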 Particulars: small-molecule microarray binding, higher = more signal.
Experiment [11] deals with Human papillomavirus type 1a protein E7 (residues 44-93). The experiment in a line: HPV1a E7 fragment binders on microarrays, primary screen, biochemical, small-molecule microarray, residues 44-93, 635 nm fluorescence (AID 1108).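 Note: E7 fragment applied at 1 µg/mL in TBST for 1 h at 4 C; score combines spot fluorescence with its signal to noise ratio.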 As to conditions: small-molecule microarray binding, fluorescence 635 nm; higher = more signal.
Experiment [12] is described as follows: modulators of HCV replicon luciferase signal, primary screen, HCV replication inhibitor project, Huh7 cells, luciferase reporter (AID 1109).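 Note: huh7 hepatoma cells harbouring a luciferase neomycin HCV replicon reporter; luciferase luminescence as measure of HCV replicon replication; test concentration not given here.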 Particulars: 48 h, higher = more signal.
In experiment [13] the target is Left-right determination factor 2 (Homo sapiens) (UniProt O00292). As to the kind of experiment: LEFTY2 binders on small-molecule microarrays, primary screen, biochemical, small-molecule microarray, 635 nm fluorescence scan (AID 1110). As to conditions: LEFTY2 binding, higher = more signal.
The target of experiment [14] is Calmodulin-1 (Homo sapiens) (UniProt P0DP23). The experiment in a line: CALM1 binders on microarrays, EGTA buffer, profiling panel, biochemical, small-molecule microarray, Cy5-labelled CALM1 (AID 1111).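 Note: labelled calmodulin applied in Tris saline Tween buffer holding calcium plus EGTA and DTT.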 As to conditions: Cy5-CALM1 binding fluorescence, higher = more signal.
The target is the same in experiment [15]. The experiment in a line: calcium-bound CALM1 binders on microarrays, profiling panel, artefact control for SMM control-protein annotation, biochemical, small-molecule microarray, Cy5-labelled CALM1, plus calcium (AID 1112).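 Note: score merges spot fluorescence with signal to noise from triplicate slides.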 Particulars: Cy5-CALM1 binding fluorescence, higher = more signal.
A short description of experiment [16]: small-molecule microarray binders of probe aWnt5a, primary screen, biochemical, biotinylated probe, 635/667 nm fluorescence (AID 1113).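 Note: score merges 667 nm fluorescence intensity with signal-to-noise per printed feature.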 As to conditions: higher = more signal; small-molecule microarray, probe aWnt5a, fluorescence unless noted.
Experiment [17] in a line: small-molecule microarray binders of probe aShh, primary screen, biochemical, biotinylated probe, 635/667 nm fluorescence (AID 1114).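 Note: probe is biotin-labelled aShh protein from a stem cell growth factor screen; measures binding of labelled protein to compounds printed on the slide; score merges feature fluorescence at 667 nm with signal-to-noise.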 Particulars: higher = more signal; small-molecule microarray, probe aShh, fluorescence unless noted.
The nature of experiment [18]: small-molecule microarray binders of probe aNog, primary screen, biochemical, biotinylated probe, 635/667 nm fluorescence (AID 1115).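 Note: probe is biotinylated aNog protein used at 0.15 µg/mL for 1 h at 4 C; z-score combines 667 nm fluorescence of each spot with its signal to noise.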 As to conditions: higher = more signal; small-molecule microarray, probe aNog, fluorescence unless noted.
Experiment [19] concerns the target Torsin-1A-interacting protein 1 (Homo sapiens) (UniProt Q5JTV8). As to the kind of experiment: LAP1 binders from COS7 cell lysate, primary screen, small-molecule microarray, 635/667 nm fluorescence (AID 1116). Particulars: COS7-hLAP1 lysate binding, 635 nm fluorescence, higher = more signal.
For experiment [20], the target named is Alpha-bungarotoxin (Bungarus multicinctus) (UniProt P60615). The experiment in a line: alpha-bungarotoxin binders on microarray, profiling panel, artefact control for SMM control protein annotation, biochemical, small-molecule microarray, Alexa647 label, 635/667 nm fluorescence (AID 1117). Particulars: alpha-BTX-A647 binding fluorescence, higher = more signal.

Each structure is given as a SMILES string. The source made the active and inactive calls.

Sequence of Epidermal growth factor receptor (Homo sapiens) (P00533 whole entry, looked up): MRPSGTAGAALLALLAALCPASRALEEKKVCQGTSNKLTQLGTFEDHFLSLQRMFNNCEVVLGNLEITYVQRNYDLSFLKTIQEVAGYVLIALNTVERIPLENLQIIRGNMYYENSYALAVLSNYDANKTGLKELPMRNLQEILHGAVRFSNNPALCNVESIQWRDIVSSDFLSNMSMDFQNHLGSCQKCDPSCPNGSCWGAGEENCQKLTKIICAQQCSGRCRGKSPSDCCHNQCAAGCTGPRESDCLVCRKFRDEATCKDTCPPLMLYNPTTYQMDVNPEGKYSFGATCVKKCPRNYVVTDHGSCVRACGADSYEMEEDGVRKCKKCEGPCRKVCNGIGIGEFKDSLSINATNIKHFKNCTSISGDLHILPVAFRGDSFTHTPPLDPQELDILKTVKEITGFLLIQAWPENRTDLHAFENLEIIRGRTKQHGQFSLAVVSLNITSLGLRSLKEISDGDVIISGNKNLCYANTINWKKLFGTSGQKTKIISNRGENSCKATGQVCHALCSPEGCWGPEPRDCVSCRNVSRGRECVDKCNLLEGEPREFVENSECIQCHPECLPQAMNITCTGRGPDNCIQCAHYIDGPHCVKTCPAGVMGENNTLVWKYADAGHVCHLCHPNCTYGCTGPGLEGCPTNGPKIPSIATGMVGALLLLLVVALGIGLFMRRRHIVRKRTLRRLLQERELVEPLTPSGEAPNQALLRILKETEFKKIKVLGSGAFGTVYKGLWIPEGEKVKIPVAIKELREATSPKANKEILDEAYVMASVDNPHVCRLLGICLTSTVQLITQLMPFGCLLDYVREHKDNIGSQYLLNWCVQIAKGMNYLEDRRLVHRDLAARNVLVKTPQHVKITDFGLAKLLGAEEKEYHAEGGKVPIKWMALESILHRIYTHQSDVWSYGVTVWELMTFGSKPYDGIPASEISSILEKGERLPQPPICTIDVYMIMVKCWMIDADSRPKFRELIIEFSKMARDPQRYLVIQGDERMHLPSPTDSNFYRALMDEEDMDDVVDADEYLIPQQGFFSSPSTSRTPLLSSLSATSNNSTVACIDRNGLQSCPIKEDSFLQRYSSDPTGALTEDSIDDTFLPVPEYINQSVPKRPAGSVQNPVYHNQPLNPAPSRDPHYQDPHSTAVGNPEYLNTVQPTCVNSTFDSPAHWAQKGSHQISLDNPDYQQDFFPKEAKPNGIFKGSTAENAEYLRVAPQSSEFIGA
Sequence of Alpha-bungarotoxin (Bungarus multicinctus) (P60615 whole entry, looked up): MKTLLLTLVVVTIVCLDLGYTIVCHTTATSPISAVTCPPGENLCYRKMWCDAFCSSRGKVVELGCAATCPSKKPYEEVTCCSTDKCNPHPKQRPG
Sequence of Fibroblast growth factor 10 (Homo sapiens) (O15520 whole entry, looked up): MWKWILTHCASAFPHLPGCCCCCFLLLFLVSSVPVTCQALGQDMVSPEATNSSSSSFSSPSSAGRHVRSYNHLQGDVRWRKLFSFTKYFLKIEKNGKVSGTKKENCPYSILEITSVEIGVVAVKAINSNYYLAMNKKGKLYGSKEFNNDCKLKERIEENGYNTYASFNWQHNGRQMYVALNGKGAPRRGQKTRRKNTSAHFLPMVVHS
Sequence of Torsin-1A-interacting protein 1 (Homo sapiens) (Q5JTV8 whole entry, looked up): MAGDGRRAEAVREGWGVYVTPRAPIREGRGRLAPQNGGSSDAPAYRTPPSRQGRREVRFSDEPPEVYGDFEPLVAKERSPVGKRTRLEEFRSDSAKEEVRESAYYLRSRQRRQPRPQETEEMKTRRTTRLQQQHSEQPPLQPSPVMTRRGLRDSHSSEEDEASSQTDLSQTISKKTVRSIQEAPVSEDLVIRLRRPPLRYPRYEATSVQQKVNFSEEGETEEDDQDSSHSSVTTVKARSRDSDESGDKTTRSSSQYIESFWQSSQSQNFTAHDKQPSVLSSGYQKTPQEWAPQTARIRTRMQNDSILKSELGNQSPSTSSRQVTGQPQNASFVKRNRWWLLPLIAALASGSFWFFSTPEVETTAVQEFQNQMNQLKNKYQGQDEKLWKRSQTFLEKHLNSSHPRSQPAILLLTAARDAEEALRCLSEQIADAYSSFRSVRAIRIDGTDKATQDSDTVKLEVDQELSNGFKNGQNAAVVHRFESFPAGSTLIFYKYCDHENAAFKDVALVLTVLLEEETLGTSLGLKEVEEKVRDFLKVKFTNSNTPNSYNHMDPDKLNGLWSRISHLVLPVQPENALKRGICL
Sequence of Dickkopf-related protein 1 (Homo sapiens) (O94907 whole entry, looked up): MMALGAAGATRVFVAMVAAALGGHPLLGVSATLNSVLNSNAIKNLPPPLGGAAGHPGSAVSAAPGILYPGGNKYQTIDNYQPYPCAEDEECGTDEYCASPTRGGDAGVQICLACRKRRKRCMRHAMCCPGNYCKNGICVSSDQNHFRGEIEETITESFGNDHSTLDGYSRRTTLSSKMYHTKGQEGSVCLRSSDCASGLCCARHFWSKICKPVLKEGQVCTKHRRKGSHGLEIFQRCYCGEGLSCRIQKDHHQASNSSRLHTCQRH
Sequence of Left-right determination factor 2 (Homo sapiens) (O00292 whole entry, looked up): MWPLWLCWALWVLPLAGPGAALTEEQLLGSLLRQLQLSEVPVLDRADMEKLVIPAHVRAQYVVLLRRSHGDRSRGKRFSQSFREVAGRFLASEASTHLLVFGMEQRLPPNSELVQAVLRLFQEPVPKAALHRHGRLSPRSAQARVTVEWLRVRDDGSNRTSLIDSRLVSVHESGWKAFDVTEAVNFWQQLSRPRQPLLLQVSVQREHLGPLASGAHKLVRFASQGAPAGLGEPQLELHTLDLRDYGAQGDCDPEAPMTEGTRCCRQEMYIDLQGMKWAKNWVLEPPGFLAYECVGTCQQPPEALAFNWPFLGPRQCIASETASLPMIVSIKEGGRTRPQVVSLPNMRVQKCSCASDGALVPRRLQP
Sequence of Follistatin-related protein 3 (Homo sapiens) (O95633 whole entry, looked up): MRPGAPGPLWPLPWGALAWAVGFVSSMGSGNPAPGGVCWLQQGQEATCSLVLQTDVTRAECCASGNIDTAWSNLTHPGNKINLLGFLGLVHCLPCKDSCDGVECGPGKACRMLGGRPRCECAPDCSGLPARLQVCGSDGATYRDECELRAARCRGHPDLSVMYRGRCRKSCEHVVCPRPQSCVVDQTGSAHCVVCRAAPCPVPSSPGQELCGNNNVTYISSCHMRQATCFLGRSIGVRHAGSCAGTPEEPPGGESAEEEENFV

Consider `CN1CCC(c2ccc(CO)cc2)=CC1C1CC1` (stereo not given), for which the composite z-score was 0.262 in experiment [1]; -0.368 in experiment [2]; -0.49 in experiment [3]; 0.179 in [5]; -0.107 in [6]; 0.388 in [7]. For the same molecule, the composite z-score in experiment [8] is -0.196; in experiment [9], 0.429; in experiment [10] it was 0.939; in experiment [11] it was 0.0996; in experiment [13], 0.163; in experiment [14] it was -0.257. The composite z-score is -0.691 in experiment [15]; -0.208 in experiment [16]; -0.0474 in experiment [17]; -0.198 in experiment [18]; -0.0443 in [19]; 0.0005 in experiment [20]. Besides, the results for the z-score in experiment [4] and in experiment [12] were 0.596 (inactive) and -0.954, respectively.
For the molecule `COC(=O)C1(C)C=C2C(=C(C)C(=O)C2C)CN1` (stereo not given), the composite z-score in experiment [1] was -0.656; in experiment [2], 0.859; in experiment [3], 0.944; in experiment [5], -0.618; in [6], -0.623; in experiment [7], -0.885. For the same molecule, the composite z-score was -0.729 in experiment [8]; -0.706 in [9]; 1.11 in [10]; -0.131 in [11]; -0.412 in [13]; -0.423 in experiment [14]. Also, the composite z-score in experiment [15] is 0.0902; in experiment [16] it was -0.113; in [17] it was 0.381; in experiment [18], 1.48; in experiment [19], 1.18; in experiment [20], -0.313. The z-score was 0.522 (inactive) in experiment [4] and -0.0365 in experiment [12].
Turning to `C[C@@H]1OC=C2[C@@H](O)[C@H]3O[C@H]3C(=O)[C@]23[C@H]1[C@H]1C2=C([C@@H](O)[C@H]4O[C@H]4C2=O)[C@@H]3O[C@@H]1C`, the composite z-score is -0.636 in experiment [1]; -0.0177 in experiment [2]; -0.572 in experiment [3]; 0.0109 in experiment [5]; -0.349 in [6]; 0.367 in experiment [7]. Further, the composite z-score in [8] was 0.22; in experiment [9] it was 0.568; in [10] it was 0.503; in experiment [11], -2.16; in experiment [13] it was 0.425; in [14], -1.11. Also, the composite z-score is -0.718 in [15]; -0.224 in experiment [16]; -0.2 in experiment [17]; -0.244 in [18]; 0.0387 in experiment [19]; -0.244 in [20]. Further, the z-score in experiment [4] is 0.802 (inactive); in [12] it was -1.29.
For `CCOC(=O)[C@H]1CC=C2C(=O)Oc3ccccc3[C@@H]21`, the composite z-score in experiment [1] is -0.283; in experiment [2], -0.295; in experiment [3], 0.521; in [5] it was -0.375; in experiment [6], -0.45; in [7], -0.695. In addition, the composite z-score is -0.77 in experiment [8]; -1.06 in experiment [9]; 0.0965 in [10]; 0.252 in experiment [11]; -0.562 in [13]; -0.229 in experiment [14]. Besides, the composite z-score in [15] is -0.42; in experiment [16], -0.129; in experiment [17] it was -0.366; in experiment [18] it was 0.356; in experiment [19] it was -1.28; in experiment [20], -0.0764. Also, the z-score in [4] is -0.0119 (inactive); in experiment [12] it was -1.93.
Consider `CN1CCC(c2ccc(CO)cc2)=CC1c1cccs1` (stereo not given), for which the composite z-score is 0.0161 in [1]; -0.367 in experiment [2]; -0.17 in [3]; -0.474 in [5]; -0.323 in [6]; 0.0626 in experiment [7]. The composite z-score is 0.152 in [8]; 1.55 in [9]; 0.917 in experiment [10]; -0.895 in [11]; -0.0469 in [13]; -0.0348 in [14]. For the same molecule, the composite z-score in experiment [15] is -0.556; in experiment [16], -0.0685; in experiment [17], -0.0769; in [18], -0.216; in experiment [19], 0.238; in experiment [20], 0.945. Moreover, the z-score was -0.0418 (inactive) in [4] and 1.05 in experiment [12].
`COC(=O)[C@H]1[C@H](c2ccccc2)C(=O)[C@]2(O)c3ccccc3O[C@@]12c1ccccc1`: the composite z-score in [1] is 0.219; in experiment [2] it was -0.291; in experiment [3], -0.463; in experiment [5], 0.37; in experiment [6], 0.423; in experiment [7], 0.437. Also, the composite z-score is 0.419 in experiment [8]; 0.314 in [9]; -0.228 in [10]; 0.304 in experiment [11]; 0.832 in [13]; 0.384 in experiment [14]. Moreover, the composite z-score in experiment [15] is -0.0524; in [16], -0.131; in [17] it was 0.0048; in [18] it was -0.293; in experiment [19], 0.106; in experiment [20], 0.0914. The z-score in [4] was -1.58 (inactive); in [12] it was 0.0741.
For the molecule `CCCC[C@@H]1C[C@H]1[C@@H](NP(=O)(c1ccccc1)c1ccccc1)c1ccc(Cl)cc1`, the composite z-score in [1] is -0.168; in experiment [2] it was 0.294; in experiment [3], 0.988; in experiment [5], -0.668; in experiment [6], -0.924; in experiment [7], -1.5. Besides, the composite z-score in experiment [8] is -1.57; in experiment [9], -0.818; in experiment [10], 1.18; in experiment [11], -1.21; in experiment [13], -1.67; in experiment [14] it was 1.14. Besides, the composite z-score in experiment [15] was 1.32; in experiment [16] it was 0.0403; in [17], 0.254; in experiment [18], 0.633; in [19], -0.314; in experiment [20], -0.0059. The z-score in experiment [4] was -3.54 (inactive); in [12] it was -0.657.
As to `CCCc1cc2c(n1Cc1ccc(C)cc1)C(C)C1CN(C(=O)c3ccccc3)C(C)(C(=O)OC)C21` (stereo not given), the composite z-score in experiment [1] is -0.232; in experiment [2], 1.69; in experiment [3] it was 1.46; in experiment [5], 1.15; in experiment [6], 0.0952; in experiment [7], 0.234. Further, the composite z-score in [8] was 1.12; in experiment [9], -0.0627; in experiment [10] it was 1.28; in [11], 0.294; in experiment [13], -0.472; in [14], 2.63. In addition, the composite z-score was 1.31 in experiment [15]; 0.417 in experiment [16]; 0.769 in experiment [17]; 1 in [18]; 2.25 in experiment [19]; 1.9 in experiment [20]. The z-score was -3.92 (inactive) in experiment [4] and -1.33 in experiment [12].

Source of the values: PubChem BioAssay.
